Screening results deposited in PubChem by National Center for Advancing Translational Sciences (NCATS).
Rows were chosen to be rich in hits. Some 7.1% of all compounds tested hit in one or more screens of this group.
MARV entry inh – inhibitors of Marburg virus binding or entry into cells; Marburg virus pseudotype entry/binding inhibition, cell-based; Potency, µM (titrated, usually from 49.2 µM), for the others: top-dose activity change, negative = inhibition, usual class: inhibitors; 6.5% of 18,000 active
Lassa entry – inhibitors of Lassa virus binding or entry into cells | Potency, µM (top dose mostly 49.2 µM), for the others: at the highest dose activity change, negative = inhibition, actives largely listed as inhibitors | 4.1% of 18,000 active | AID 720533 | Lassa virus pseudotyped entry inhibition, cell-based qHTS
The depositor's hits bear a star; u = inconclusive; x = no result given; ! = repeats disagree; [ ] = dose if it differs, or a comment. The call rests on the fitted dose curve; tested in HEK293 cells. On the % scale 0 is the no-effect control and ±100 the full control effect; potency means the concentration at half of the fitted maximal effect.

SMILES | MARV entry inh | Lassa entry
COc1cc(O)c(C(C)=O)c(OC)c1 | 8.91µM* | 5.62µM*
Nc1cccc2c(N)cccc12 | 3.0%[107 µM] | -6.8%[107 µM]
C[C@H]1CC[C@@H]2[C@@H](C)[C@H]3[C@H](C[C@H]4[C@@H]5CC=C6C[C@@H](O[C@]7(O[C@H]8O[C@@H](C)[C@@H](O)[C@@H](O)[C@@H]8O)C[C@@H](O[C@@H]8O[C@H](CO)[C@@H](O)[C@H](O)[C@@H]8O)[C@@H](O)[C@H](CO)O7)CC[C@]6(C)[C@H]5CC[C@@]34C)N2C1 | 4.4%[17.8 µM] | 14.1%[17.8 µM]
O=C(OC1CNC(C#Cc2cc3ncnc(Nc4ccc5c(cnn5Cc5ccccc5)c4)c3s2)C1)N1CCOCC1 (centres undefined) | u | 0.397µM*
CCOC(=O)C1(C(=O)OCC)Cc2ccc(C(C)=O)cc2C1 | -19.9%[8.59 µM] | x
O=S(=O)(CCOCc1ccc(-c2ccc3ncnc(Nc4ccc(OCc5cccc(F)c5)c(Cl)c4)c3c2)o1)c1ccccc1 | -29.6% | 42.5%
CN(C)c1nc(NC2CCC(NC(=O)c3ccc(F)c(F)c3)CC2)nc2ccccc12 (centres undefined) | 2.82µM* | 15.8µM*
COc1cc2c(c(OC)c1OC)C(c1ccccc1)(c1ccccc1)CC2NC(=O)C(F)(F)F (centres undefined) | -9.6%[8.59 µM] | 9.6%[8.59 µM]
CCCC1COC(Cn2cncn2)(c2ccc(Cl)cc2Cl)O1 (centres undefined) | 11.2µM* | 12.6µM*
C=CCCCC=C(C)[C@H](OCc1ccc(OC)cc1)[C@H](CCC=C(C)C(N)=O)OC | 10.3%[8.59 µM] | -16.9%[8.59 µM]
C=C1C(O)C2OC3(CCC(/C=C/C(C)C4CC(C)=CC5(OC(CC(C)(O)C(=O)O)CCC5O)O4)O3)CCC2OC1C(O)CC(C)C1OC2(CCCCO2)CCC1C (centres undefined) | 0.146µM* | u
CO[C@H](c1ccccc1Br)[C@H](C)C=CCCO | u | -12.5%[8.59 µM]
CC(C)=CCCC(C)=CCON=C1C[C@@H](O)[C@@H](O)[C@@H]2[C@H]3C(=O)N(C[C@@H]4CCCO4)C(=O)[C@@H]3CC[C@H]12 | 21.6%[8.59 µM] | -17.1%[8.59 µM]
CON=C1C[C@]2(C[C@@H]3C[C@@H](C/C=C(\C)C[C@@H](C)/C=C/C=C4\CO[C@@H]5[C@H](O)C(C)=C[C@@H](C(=O)O3)[C@]45O)O2)O[C@H](/C(C)=C/C(C)C)[C@H]1C | 28.2µM* | 31.6µM*
CCOC(=O)[C@]12C[C@@H]3CCN(C(=O)N(C(C)=O)[C@@H]1c1ccccc1)[C@@H]32 | -9.4%[8.59 µM] | -0.7%[8.59 µM]
C=C1CCC(O)C/C1=C/C=C1\CCC[C@@]2(C)C(C(C)/C=C/C(C)C(C)C)CC[C@@H]12 (some centres undefined) | -29.4% | -21.7%
CCOC(=O)C1=C(C)NC(C)=C(C(=O)OC)[C@@H]1c1cccc([N+](=O)[O-])c1 | -21.2%[17.8 µM] | -3.1%[17.8 µM]
CC(=O)[O][Hg][c]1ccccc1 | u | 0.501µM*
CCCCCC(=O)N1C[C@H](n2cc(-c3ccc(F)cc3)nn2)[C@@H](O)C[C@H]1c1ccc(OC)cc1 | u | -29.9%
Cc1ncc(COP(=O)(O)O)c(CN)c1O | 0.6% | -8.8%
CCS(=O)(=O)c1ccc(OC)c(Nc2ncc(-c3cccc(C(C)=O)c3)o2)c1 | -27.2% | -30.9%
COC(=O)N[C@H](CC(C)=O)c1cccs1 | 43.0%[8.59 µM] | 16.6%[8.59 µM]
COc1ccc(C(=O)c2c(C)n(CCN3CCOCC3)c3ccccc23)cc1 | -14.2% | -27.0%
COc1cc(OC)c([C@@H]2O[C@H](CO)[C@@H](O)[C@H](O)[C@@H]2O)c(OC)c1 | 102.2%[8.59 µM] | 13.8%[8.59 µM]
CC[C@H]1C[C@@H]2C[C@H]3c4[nH]c5ccc(OC)cc5c4CCN(C2)[C@@H]13 | 28.2µM* | -10.8%
SMILES | MARV entry inh | Lassa entry
COC(=O)[C@H]1CC=C[C@H]2CCN(Cc3ccc(Cl)c(Cl)c3)C(=O)[C@@H]12 | -26.4% | -21.9%
CS(=O)(=O)Nc1cccc(-c2nc(N3CCNCC3)c3ccccc3n2)c1 | u | 14.9%
Cc1nnc2n1-c1sc(CCc3ccc(CC(C)C)cc3)cc1C(c1ccccc1Cl)=NC2C (centres undefined) | 14.1µM* | 7.94µM*
Nc1c2ccccc2nc2ccccc12 (tested in a mixture with another compound) | 7.08µM* | -7.3%
COC(=O)[C@@H]1C[C@@]23C(=NN=C(SC)C2Nc2ccccc23)N1C(C)=O (some centres undefined) | -22.9%[8.59 µM] | -8.6%[8.59 µM]
COc1ccc(COc2cc(-c3cccc(OC)c3)nc3ccc(NC(=O)c4ccccc4)cc23)cc1 | u | 10µM*
C=C1CCC2C(C)(CO)C(O)CCC2(C)C1C/C=C1\C(=O)OCC1O (centres undefined) | 11.2µM* | u
CC(C)C[C@@H](/C=C/S(C)(=O)=O)NC(=O)[C@H](CC(C)C)NC(=O)[C@H](CC(C)C)NC(=O)OCc1ccccc1 | u | 1.12µM*
COC(=O)C1=C(C)NC(C)=C(C(=O)NCCCN2CCC(c3ccccc3)(c3ccccc3)CC2)C1c1ccc([N+](=O)[O-])cc1 (centres undefined) | 3.16µM* | u
Cc1ccccc1OC[C@H](O)CO | -4.1%[17.8 µM] | 0.4%[17.8 µM]
COC(=O)[C@H](NC(=O)c1cc(-c2ccccc2)nc2ccccc12)c1ccccc1 | 11.9% | u
COCCN1C(=O)N(C)C(c2ccccc2)C(C(C)=O)=C1C (centres undefined) | u | -17.7%[8.59 µM]
CC1=CC2CC(CCO)OP(=O)(OC1)O2 (centres undefined) | -2.3% | -19.3%
C[C@@]12CC[C@@H]3c4ccc(O)cc4C[C@H](CCCCCCCCCS(=O)CCCC(F)(F)C(F)(F)F)[C@H]3[C@@H]1CC[C@@H]2O (some centres undefined) | 10.6% | u
N#Cc1ccc(OCc2cn(CC(=O)c3ccc(O)cc3)nn2)cc1 | 13.6% | -15.1%
COC(=O)C1=C(C(=O)OC)[C@@H]2N(Cc3ccccc3)c3ccccc3[C@@]23CCC(=O)N(CCc2ccccn2)C3=N1 | u | -22.8%[8.59 µM]
O=C(c1cccs1)N1C[C@@H](O)[C@@H](n2cc(-c3ccc(F)cc3)nn2)C[C@@H]1c1ccccc1 | -21.0% | -25.9%
COc1cc2c(cc1OC)[C@@H]1O[C@](c3ccsc3)(C2)OC2=C1C(=O)CC(C)(C)C2 | -12.1%[8.59 µM] | -11.4%[8.59 µM]
C=CCCC1(CCC)C(=O)C(=C(O)c2ccccc2)C(=O)C(CCC)=C1OC (centres undefined) | -1.7%[8.59 µM] | 6.3%[8.59 µM]
CC1(C)CCC2=C(O1)c1ccccc1C(=O)C2=O | 11.2µM* | 7.08µM*
CNc1cc(OC)c(C(=O)N[C@H]2CCN(Cc3ccccc3)[C@H]2C)cc1Cl | 17.8µM* | u
COC(=O)C1=C(C)N(Cc2ccccc2)C(=O)NC1CCc1ccccc1 (centres undefined) | 22.7%[8.59 µM] | 5.6%[8.59 µM]
COC(=O)N[C@@H](c1ccco1)C(C(C)=O)C(=O)OC (some centres undefined) | -27.0%[8.59 µM] | 6.1%[8.59 µM]
O=C(C[C@H]1C(=O)N(Cc2cccnc2)C[C@@H]1c1ccc(Br)cc1)Nc1ccc(Br)cc1 | -23.8% | -27.4%
C[C@H]1N[S+](=O)([O-])c2cccc(Cl)c2O[C@H]1c1ccccc1 | -20.5% | -10.7%
SMILES | MARV entry inh | Lassa entry
CCCCCC(=O)N1C[C@@H](O)[C@H](n2cc(COC(=O)c3ccccc3)nn2)C[C@H]1c1ccc(OC)cc1 | -17.5% | 11.1%
COC(=O)[C@H](Cc1ccccc1)NC(=O)[C@@H](N)CC(=O)O | 22.1% | 2.9%
CCC1CN(CC(=O)N(C)Cc2nc3ccccc3[nH]2)Cc2cc(OC)ccc2O1 (centres undefined) | -12.8% | -1.9%
Nc1c2c(nc3ccccc13)CCCC2 | 10µM* | u
CC1OC(=O)C(C(C)C)NC(=O)C(C(C)C)OC(=O)C(C(C)C)NC(=O)C(C)OC(=O)C(C(C)C)NC(=O)C(C(C)C)OC(=O)C(C(C)C)NC(=O)C(C)OC(=O)C(C(C)C)NC(=O)C(C(C)C)OC(=O)C(C(C)C)NC1=O (centres undefined) | 89.1µM* | 0.126µM*
O=C1NC(=O)c2c1c1c3ccccc3n3c1c1c2c2ccccc2n1C1CCC3O1 | 1.12µM* | u
C=CCOC(=O)C(C(C)=O)[C@@H](NC(=O)OC)c1cccc(C)c1 (some centres undefined) | u | -17.5%[8.59 µM]
CC(=Nc1ccc(S(N)(=O)=O)cc1)c1c(O)[nH]c2ccccc12 | 91.0% | 94.6%
COC(=O)C[C@H]1c2ccccc2[C@@H]2C(=C[C@@H](C)[C@H]3C(=O)NC(=O)[C@H]32)N1C(=O)OC | 2.7%[8.59 µM] | -6.3%[8.59 µM]
